According to PubChem BioAssay (NCI):
This is part of a sample that, as a whole, favours compounds with a hit. Of some 79,000 tested, about 15% had one in any assay. Unmarked numbers belong to inactive results. Activity calls are given as the source filed them. No stated cut-off is given here; in the data, active means growth inhibition above about 70%; inactive means the rest.

Experiments:
[1] = NCI Yeast Anticancer Drug Screen. Data for the wt1 strain (AID 149);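 further: 0% = growth of vehicle-treated wt1 cultures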; details: S. cerevisiae wt1 strain (SPY 50644) growth inhibition, stronger effect = higher value
Method in brief: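 wt1 strain grown with compound or vehicle; inhibition taken from the growth difference.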

[2] = NCI Yeast Anticancer Drug Screen. Data for the rad50EPP+ strain (AID 151);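 further: 0% = growth of vehicle-treated control cultures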; details: S. cerevisiae rad50 mutant strain, stronger effect = higher value
Method in brief: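 Measured: growth inhibition of rad50EPP+ yeast. Reference: vehicle-treated controls. Screen uses strains with defined genetic alterations in DNA damage repair or cell cycle control.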

[3] = NCI Yeast Anticancer Drug Screen. Data for the mgt1 strain (AID 153); details: S. cerevisiae mgt1 mutant growth inhibition, stronger effect = higher value
Method in brief: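 Compounds were applied to mgt1 mutant yeast, and growth was then compared against vehicle-treated control cultures to give percent inhibition.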

[4] = NCI Yeast Anticancer Drug Screen. Data for the rad50 strain (AID 155);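 further: 0% = growth of vehicle-only cultures of the same strain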; details: S. cerevisiae rad50 strain growth inhibition, stronger effect = higher value
Method in brief: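 DNA repair mutant yeast, compound exposure, growth read-out; inhibition is taken relative to vehicle.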

[5] = NCI Yeast Anticancer Drug Screen. Data for the mec2-1 strain (AID 157); details: S. cerevisiae mec2-1 strain, stronger effect = higher value
Method in brief: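 Compounds were applied to mec2-1 yeast cells. Their growth was then compared with that of vehicle-treated cultures to give growth inhibition.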

[6] = NCI Yeast Anticancer Drug Screen. Data for the rad14 strain (AID 159);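 further: 0% = growth of vehicle-treated control cultures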; details: S. cerevisiae rad14 strain growth inhibition, stronger effect = higher value
Method in brief: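 DNA repair-defective yeast, compound-exposed; % growth inhibition derived by comparison with vehicle-treated controls.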

[7] = NCI Yeast Anticancer Drug Screen. Data for the sgs1 mgt1 strain (AID 161);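 further: 0% = growth of cultures given vehicle only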; details: S. cerevisiae sgs1 mgt1 strain, stronger effect = higher value
Method in brief: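 This yeast growth screen uses a strain with defined DNA-repair lesions; compound-treated growth is compared with vehicle-treated growth.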

[8] = NCI Yeast Anticancer Drug Screen. Data for the CLN2oe strain (AID 163);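 further: 0% = growth of vehicle-only control cultures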; details: S. cerevisiae CLN2oe strain, stronger effect = higher value
Method in brief: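 Cells of an engineered yeast line with disturbed cell-cycle regulation are treated with compound. Inhibition of growth is then calculated relative to the vehicle-treated reference.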

[9] = NCI Yeast Anticancer Drug Screen. Data for the cln2 rad14 strain (AID 165);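 further: 0% = growth equal to vehicle treated cultures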; details: S. cerevisiae cln2 rad14 strain, stronger effect = higher value
Method in brief: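 Strain: cln2 rad14 yeast, altered in cell cycle control and DNA damage repair. Read-out: growth inhibition vs vehicle.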

[10] = NCI Yeast Anticancer Drug Screen. Data for the bub3 strain (AID 167); details: S. cerevisiae bub3 mutant strain, stronger effect = higher value
Method in brief: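 In this screen, a yeast mutant lacking normal mitotic checkpoint function is challenged with compound. Relative growth versus vehicle gives the inhibition value.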

[11] = NCI Yeast Anticancer Drug Screen. Data for the wt2 strain (AID 169);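 further: 0% = growth of vehicle-treated yeast cultures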; details: S. cerevisiae wt2 strain growth inhibition, stronger effect = higher value
Method in brief: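 Growth of compound-treated yeast is measured and expressed as inhibition relative to vehicle-only controls.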

[12] = NCI Yeast Anticancer Drug Screen. Data for the mlh1 strain (AID 171);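 further: 0% = growth of vehicle-treated control cultures of the same strain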; details: S. cerevisiae mlh1 strain growth inhibition, stronger effect = higher value
Method in brief: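 Test agents were incubated with yeast bearing a defined DNA damage repair or cell cycle control alteration; values are growth inhibition normalised to vehicle-treated cultures.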

[13] = NCI Yeast Anticancer Drug Screen. Data for the sgs1 strain (AID 173);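 further: 0% = growth of vehicle-only control cultures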; details: S. cerevisiae sgs1 mutant, stronger effect = higher value
Method in brief: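 Strain with an altered DNA repair or cell cycle pathway exposed to compound. Growth then measured. Value = inhibition versus vehicle control.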

[14] = NCI Yeast Anticancer Drug Screen. Data for the mlh1 rad18 strain (AID 175); details: S. cerevisiae mlh1 rad18 strain growth inhibition, stronger effect = higher value
Method in brief: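 A repair-deficient yeast strain is exposed to test compound, and growth is scored relative to vehicle-treated controls.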

[15] = NCI Yeast Anticancer Drug Screen. Data for the rad18 strain (AID 177); details: S. cerevisiae rad18 mutant growth inhibition, stronger effect = higher value
Method in brief: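 DNA-repair-defective yeast; compound treatment; growth inhibition scored against vehicle.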

[16] = at 5.0 µM (retest, dose inferred, filed as 0.5)
[17] = at 50.0 µM (retest, dose inferred, filed as 5.0)

Work on `CC(C)OC(=O)NNc1c(Cl)cc(Cl)cc1Cl` yielded a growth inhibition ([1]; at 1.2 µM) of -2%, a growth inhibition ([1]; at 3.7 µM) of -3% and a growth inhibition ([1]; at 11.0 µM) of -4%. It also gave a growth inhibition ([1]; at 33.0 µM) of -3%, a growth inhibition ([1]; at 100.0 µM) of -5% and a growth inhibition ([2]; at 1.2 µM) of 10%. The growth inhibition ([2]; at 3.7 µM) was 31%, the growth inhibition ([2]; at 11.0 µM) was 49% and the growth inhibition ([2]; at 33.0 µM) was 74% (active). The growth inhibition ([2]; at 100.0 µM) was 79% (active), the growth inhibition ([3]; at 1.2 µM) was -2% and the growth inhibition ([3]; at 3.7 µM) was -2%. It also gave a growth inhibition ([3]; at 11.0 µM) of 2%, a growth inhibition ([3]; at 33.0 µM) of 8% and a growth inhibition ([3]; at 100.0 µM) of 5%. For the same molecule, the growth inhibition ([4]; at 1.2 µM) was -2%, the growth inhibition ([4]; at 3.7 µM) was 7% and the growth inhibition [4, 16] was 18%. It also gave a growth inhibition ([4]; at 11.0 µM) of 18%, a growth inhibition ([4]; at 33.0 µM) of 16% and a growth inhibition [4, 17] of 28%. For the same molecule, the growth inhibition ([4]; at 50.0 µM) was 2.75%, the growth inhibition ([4]; at 100.0 µM) was 13% and the growth inhibition ([5]; at 1.2 µM) was -3%. It also gave a growth inhibition ([5]; at 3.7 µM) of -3%, a growth inhibition [5, 16] of 0% and a growth inhibition ([5]; at 11.0 µM) of 0%. For the same molecule, the growth inhibition ([5]; at 33.0 µM) was 1%, the growth inhibition [5, 17] was 10% and the growth inhibition ([5]; at 50.0 µM) was 3.15%. The growth inhibition ([5]; at 100.0 µM) was 0%, the growth inhibition ([6]; at 1.2 µM) was -4% and the growth inhibition ([6]; at 3.7 µM) was -2%. It also gave a growth inhibition ([6]; at 11.0 µM) of 2%, a growth inhibition ([6]; at 33.0 µM) of 7% and a growth inhibition ([6]; at 100.0 µM) of 7%. It also gave a growth inhibition [7, 16] of 4%, a growth inhibition [7, 17] of 24% and a growth inhibition ([7]; at 50.0 µM) of 15.2%. It also gave a growth inhibition ([8]; at 1.2 µM) of 1%, a growth inhibition ([8]; at 3.7 µM) of 5% and a growth inhibition ([8]; at 11.0 µM) of 14%. It also gave a growth inhibition ([8]; at 33.0 µM) of 19%, a growth inhibition ([8]; at 100.0 µM) of 18% and a growth inhibition [9, 16] of 14%. For the same molecule, the growth inhibition [9, 17] was 21%, the growth inhibition ([9]; at 50.0 µM) was 12.3% and the growth inhibition ([10]; at 1.2 µM) was 26%. The growth inhibition ([10]; at 3.7 µM) was 38%, the growth inhibition [10, 16] was 36% and the growth inhibition ([10]; at 11.0 µM) was 58%. For the same molecule, the growth inhibition ([10]; at 33.0 µM) was 76% (active), the growth inhibition [10, 17] was 82% (active) and the growth inhibition ([10]; at 50.0 µM) was 93.2% (active). The growth inhibition ([10]; at 100.0 µM) was 81% (active), the growth inhibition ([11]; at 1.2 µM) was 2% and the growth inhibition ([11]; at 3.7 µM) was 3%. The growth inhibition ([11]; at 11.0 µM) was 2%, the growth inhibition ([11]; at 33.0 µM) was 9% and the growth inhibition ([11]; at 100.0 µM) was 17%. The growth inhibition ([12]; at 1.2 µM) was -2%, the growth inhibition ([12]; at 3.7 µM) was -1% and the growth inhibition ([12]; at 11.0 µM) was 4%. The growth inhibition ([12]; at 33.0 µM) was 8%, the growth inhibition ([12]; at 100.0 µM) was 8% and the growth inhibition ([13]; at 1.2 µM) was -3%. For the same molecule, the growth inhibition ([13]; at 3.7 µM) was -2%, the growth inhibition ([13]; at 11.0 µM) was 0% and the growth inhibition ([13]; at 33.0 µM) was 8%. The growth inhibition ([13]; at 100.0 µM) was 9%, the growth inhibition [14, 16] was 10% and the growth inhibition [14, 17] was 38%. It also gave a growth inhibition ([14]; at 50.0 µM) of 24.9%, a growth inhibition ([15]; at 1.2 µM) of 0% and a growth inhibition ([15]; at 3.7 µM) of 15%. The growth inhibition ([15]; at 11.0 µM) was 33%, the growth inhibition ([15]; at 33.0 µM) was 40% and the growth inhibition ([15]; at 100.0 µM) was 27%.

With `CCOC(=O)CC1(C)/C(=N\Nc2ccc([N+](=O)[O-])cc2[N+](=O)[O-])CCC2C1CCC1(C)C(C(C)CCCC(C)C)CCC21` (stereo unspecified) the growth inhibition ([1]; at 1.2 µM) was 0%, the growth inhibition ([1]; at 3.7 µM) was -1% and the growth inhibition ([1]; at 11.0 µM) was -1%. The growth inhibition ([1]; at 33.0 µM) was -1%, the growth inhibition ([1]; at 100.0 µM) was -3% and the growth inhibition ([2]; at 1.2 µM) was -2%. The growth inhibition ([2]; at 3.7 µM) was -1%, the growth inhibition ([2]; at 11.0 µM) was -2% and the growth inhibition ([2]; at 33.0 µM) was -2%. It also gave a growth inhibition ([2]; at 100.0 µM) of 1%, a growth inhibition ([3]; at 1.2 µM) of -1% and a growth inhibition ([3]; at 3.7 µM) of -3%. The growth inhibition ([3]; at 11.0 µM) was -2%, the growth inhibition ([3]; at 33.0 µM) was -1% and the growth inhibition ([3]; at 100.0 µM) was -5%. The growth inhibition ([4]; at 1.2 µM) was 1%, the growth inhibition ([4]; at 3.7 µM) was 2% and the growth inhibition [4, 16] was 92% (active). For the same molecule, the growth inhibition ([4]; at 11.0 µM) was 3%, the growth inhibition ([4]; at 33.0 µM) was 0% and the growth inhibition [4, 17] was 90% (active). The growth inhibition ([4]; at 50.0 µM) was -50.5%, the growth inhibition ([4]; at 100.0 µM) was -1% and the growth inhibition ([5]; at 1.2 µM) was -4%. The growth inhibition ([5]; at 3.7 µM) was -4%, the growth inhibition [5, 16] was 10% and the growth inhibition ([5]; at 11.0 µM) was -5%. It also gave a growth inhibition ([5]; at 33.0 µM) of -1%, a growth inhibition [5, 17] of 10% and a growth inhibition ([5]; at 50.0 µM) of -6.8%. The growth inhibition ([5]; at 100.0 µM) was -5%, the growth inhibition ([6]; at 1.2 µM) was 0% and the growth inhibition ([6]; at 3.7 µM) was -2%. It also gave a growth inhibition ([6]; at 11.0 µM) of -4%, a growth inhibition ([6]; at 33.0 µM) of -3% and a growth inhibition ([6]; at 100.0 µM) of -3%. It also gave a growth inhibition [7, 16] of 6%, a growth inhibition [7, 17] of 4% and a growth inhibition ([7]; at 50.0 µM) of -26.4%. The growth inhibition ([8]; at 1.2 µM) was -2%, the growth inhibition ([8]; at 3.7 µM) was -4% and the growth inhibition ([8]; at 11.0 µM) was 6%. It also gave a growth inhibition ([8]; at 33.0 µM) of -2%, a growth inhibition ([8]; at 100.0 µM) of -5% and a growth inhibition [9, 16] of 7%. For the same molecule, the growth inhibition [9, 17] was -3%, the growth inhibition ([9]; at 50.0 µM) was -21.4% and the growth inhibition ([10]; at 1.2 µM) was -1%. For the same molecule, the growth inhibition ([10]; at 3.7 µM) was -3%, the growth inhibition [10, 16] was -10% and the growth inhibition ([10]; at 11.0 µM) was -5%. For the same molecule, the growth inhibition ([10]; at 33.0 µM) was -3%, the growth inhibition [10, 17] was -11% and the growth inhibition ([10]; at 50.0 µM) was -1.1%. For the same molecule, the growth inhibition ([10]; at 100.0 µM) was -5%, the growth inhibition ([11]; at 1.2 µM) was 0% and the growth inhibition ([11]; at 3.7 µM) was 1%. It also gave a growth inhibition ([11]; at 11.0 µM) of 0%, a growth inhibition ([11]; at 33.0 µM) of -1% and a growth inhibition ([11]; at 100.0 µM) of -1%. For the same molecule, the growth inhibition ([12]; at 1.2 µM) was -1%, the growth inhibition ([12]; at 3.7 µM) was -3% and the growth inhibition ([12]; at 11.0 µM) was -2%. The growth inhibition ([12]; at 33.0 µM) was -3%, the growth inhibition ([12]; at 100.0 µM) was -3% and the growth inhibition ([13]; at 1.2 µM) was -1%. For the same molecule, the growth inhibition ([13]; at 3.7 µM) was -3%, the growth inhibition ([13]; at 11.0 µM) was -2% and the growth inhibition ([13]; at 33.0 µM) was -1%. For the same molecule, the growth inhibition ([13]; at 100.0 µM) was -2%, the growth inhibition [14, 16] was 4% and the growth inhibition [14, 17] was 2%. The growth inhibition ([14]; at 50.0 µM) was 0.05%, the growth inhibition ([15]; at 1.2 µM) was -2% and the growth inhibition ([15]; at 3.7 µM) was -5%. It also gave a growth inhibition ([15]; at 11.0 µM) of -3%, a growth inhibition ([15]; at 33.0 µM) of -5% and a growth inhibition ([15]; at 100.0 µM) of -4%.
